In all, about 300,000 compounds went through this assay and about 4,000 (1.3%) were called active. The list comes from a sample in which actives are over-represented; it also holds similar structures and randomly drawn compounds. Unmarked numbers belong to inactive results.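 How the source made its calls: active means mean replicate score, as percent of positive control median, at least 50; inconclusive means mean below 50 but one replicate at or above 50; inactive means mean and every replicate below 50.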
experiment: kanamycin survival loss of SKKanGAS strain – BacTiter-Glo luminescence, streptokinase expression inhibitor project, primary screen (AID 1662);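 further: strain carries kanamycin resistance gene driven by streptokinase promoter and grows in 40 µg/ml kanamycin; loss of luminescence reflects streptokinase promoter inhibition or plain growth inhibition; 0% = median of DMSO wells and 100% = positive control at its reference dose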; settings: S. pyogenes SKKanGAS, kanamycin growth, 6 h, at 7.5 µM, active compounds read high

Point of comparison: `CO/N=C/CC(=O)c1ccc(OC)cc1`, inhibition -3.09%. Against it:
- Cc1scc(C(=O)NNC(=S)NCC(C)C)c1C — higher, -0.356%
- CC(C)(C)C(=O)NNC(=O)c1ccc(Oc2cc(Cl)cc(Cl)c2)o1 — higher, 0.127%
- CN(c1ccccc1)S(=O)(=O)c1ccc(Cl)c(C(=O)NCCc2c[nH]c3ccccc23)c1 — higher, 4.79%
- CN(c1ccccc1)S(=O)(=O)c1cc(C(=O)OCC(=O)N2CCN(C(=O)c3ccco3)CC2)ccc1Cl — higher, -0.977%
- COc1cc2ccccc2cc1C(=O)N(CCN(C)C)c1nc2c(F)cccc2s1 — higher, 0.17%
- COc1cccc(CSc2nc3nc(C)cc(C)n3n2)c1 — higher, 3.04%
- CSc1nc2ccccc2c(=O)n1Cc1ccc(F)cc1 — higher, 18.7%
- CC(=O)Nc1ccc(NC(=O)CSc2ncnc3c2cnn3Cc2ccccc2)cc1 — higher, 3.94%
- Cc1ccc(-c2noc(CNC(=O)c3ccoc3C)n2)cc1 — higher, 0.278%
- O=C(N/N=C/c1ccc([N+](=O)[O-])o1)c1cccc(S(=O)(=O)N2CCOCC2)c1 — higher, 5.79%
- Cc1ccc(-c2nn(-c3ccccc3)cc2/C=N/NC(=O)c2ccc3c(c2)OCO3)cc1 — higher, 11.9%
- CCn1cc(CCC(=O)NCc2ccc(F)cc2)c2ccccc21 — higher, 0.859%
- COc1cccc(NC(=O)CSc2nnc(Cc3ccc(OC)c(OC)c3)o2)c1 — lower, -5.07%
- Cc1cccc([C@@H]2[C@@H]3C(=O)N(C)C(=O)[C@@H]3[C@@H]3C(=O)Nc4ccccc4C(=O)N23)c1 — higher, 1.01%
- COc1ccc(N2CCN(CCCNC(=O)C3CCN(S(=O)(=O)N4CCOCC4)CC3)CC2)cc1 — higher, 0.276%
- CC(C)c1ccc(NC(=S)NNc2ccc(Cl)c(C(=O)O)c2)cc1 — higher, 5.7%
- Cc1ccc(C)c(NC(=S)NNC(=O)c2csc(C)c2)c1 — lower, -5.04%
- C[C@@H]1CC[C@]2(O[C@@H](CCO)C[C@H](O)[C@H]2O)O1 — higher, -1.49%
- CN(C)S(=O)(=O)c1cccc(-c2nn(-c3ccccc3)cc2/C=C2\SC(=S)N(CC(=O)O)C2=O)c1 — higher, 25.2%
- COc1ccc(-c2nn(-c3ccccc3)cc2/C=C2/SC(=S)N(CCCC(=O)O)C2=O)c(C)c1 — higher, 46.2%
- CCCN(CC(=O)Nc1ccccc1OC)C(=O)CCC(=O)c1ccc(F)cc1 — lower, -6.42%
- CSCCC(NS(=O)(=O)c1ccccc1F)C(=O)N1CC=C(c2ccccc2)CC1 (centres undefined) — higher, -1.43%
- O=C(Nc1ccc2oc(-c3ccccc3F)nc2c1)c1ccco1 — lower, -5.59%
- COc1ccc2[nH]c(=O)c(CNc3ccc(C)c(C)c3)cc2c1 — higher, 26.7%
- Cn1nc(-c2ccccc2)c(CO)c1Sc1ccccc1 — lower, -5.22%
- Cc1ccc(S(=O)(=O)c2c(COC(=O)c3cccc(Cl)c3)c(-c3ccccc3)nn2C)cc1 — lower, -28.6%
- CC(=O)N(CN1C(=O)C2C3C=CC(C3)C2C1=O)c1cccc(Cl)c1 (centres undefined) — higher, -0.219%
- CCOC(=O)c1nnn(CC(=O)Nc2cccc(F)c2)c1C(=O)OCC — higher, -0.0535%
- COc1cccc(CN(C)CC2CCCN(CCc3ccc(Cl)cc3)C2)c1OC (centres undefined) — higher, -0.785%
- COc1ccc(NC(=O)CS(=O)(=O)c2ccccc2)cc1 — lower, -4.25%
- Cc1nc(NC(=O)c2ccc3c(c2)OCCO3)ccc1Br — lower, -9.44%
- O=C(Nc1nc2ccccc2s1)c1ccc2c(c1)OCO2 — lower, -10.7%
- COC(=O)c1ccc([C@@H](O)[C@H](C)C(=O)CC(=O)OC(C)(C)C)cc1 — higher, -0.38%
- COc1ccc(C(=O)NC(=S)N2CCCCC2c2cccnc2)cc1OC (centres undefined) — higher, 5.87%
- Cc1cccc(C(=O)NCCCN(C)CCCNC(=O)c2cccc(C)c2)c1 — higher, -2.44%
- Cc1cccc(NC(=S)NCCN(C2CCCCC2)C2CCCC2)c1 — lower, -5.79%
- COc1ccc(C2/C(=C(/O)c3ccc4c(c3)CC(C)O4)C(=O)C(=O)N2Cc2ccncc2)cc1 (centres undefined) — higher, 1.18%
- O=C(CN(CC1CCCO1)C(=O)CNS(=O)(=O)c1ccc(Cl)cc1)NCc1ccccc1 (centres undefined) — lower, -3.12%
- CCc1c(C)c2ccc(OC3CCCCC3=O)cc2oc1=O (centres undefined) — lower, -6.62%
- COCCCNC(=O)CSc1nc2ccc(N3CCOCC3)cc2c(=O)n1CCc1ccccc1 — higher, 34.6%
- CCCCn1c(SCC(=O)NCC2CCCO2)nc2ccc(N3CCOCC3)cc2c1=O (centres undefined) — higher, 2.53%
- COCC(C)n1c(C)cc(C(=O)CSc2cc(C)c3ccccc3n2)c1C (centres undefined) — higher, 2.07%
- Cc1ccc(C(=O)N/N=C\c2cc(Br)c(Br)o2)cn1 — higher, 6.13%
- Cc1nn(-c2ccccc2)c2sc(C(=O)N(Cc3ccco3)C(C)C(=O)NC(C)(C)C)cc12 (centres undefined) — higher, 6.98%
- Cc1ccc(OCC(=O)NCCCNC(=O)c2ccco2)cc1C — higher, 2.37%
- O=C(Nc1ccc2ccccc2c1)/C(=C/c1cccc(Br)c1)NC(=O)c1ccco1 — higher, 14.5%
- Cc1ccc(C(=O)NNC(=O)C(C)Oc2ccc3ccccc3c2)o1 (centres undefined) — lower, -4.95%
- CCCc1ccc(OCCNC(=O)c2ccco2)cc1 — lower, -5.79%
- COc1cc2nc(CN(C)Cc3ccc(F)cc3)[nH]c(=O)c2cc1OC — higher, 16.4%
- CC1=CC=CN2C1=NC(=O)CC2(C)C(=O)N(CC(=O)NC1CCCC1)c1ccccc1C (centres undefined) — higher, 1.46%
- Cc1nn(CCCC(=O)NCc2ccccc2Cl)c(=O)c2nccn12 — lower, -6.9%
- Cc1ccc2nc(Nc3ccccc3)cc(C)c2c1 — higher, 0.508%
- Cc1ccc2nc(-c3ccncc3)cc(C(=O)Nc3ccncc3)c2c1 — higher, 1.9%
- CCOCCCNC(=O)c1ccc(CS(=O)(=O)c2cccc(C(F)(F)F)c2)o1 — higher, -1.72%
- CC1CCN(C(NC(=O)c2ccco2)C(=O)c2ccccc2)CC1 (centres undefined) — higher, -2.13%
- CCC(=O)Nc1ccc(-c2ccc(N3CCCCC3)nn2)cc1 — higher, 1.15%
- CCCCCN(C(=O)CCC(=O)OCCOc1ccc(OC)cc1)c1c(N)n(CCCC)c(=O)[nH]c1=O — lower, -3.52%
- CS(=O)(=O)c1ccc2nnn(OCC(=O)Nc3cccc(C#N)c3)c2c1 — lower, -3.98%
- COc1ccc(NC(=O)CN2C(=O)CSc3ccc(S(=O)(=O)N4CCC(C)CC4)cc32)cc1 — higher, 10.8%
- CCOC(=O)c1cnc(-n2nc(C)cc2C)nc1Nc1cccc(C(C)=O)c1 — higher, 35%
- CCOC(=O)c1cnc(-c2ccccc2)nc1Oc1ccc(C)cc1 — higher, 20.4%
- Cc1ccc(S(=O)(=O)/N=C(\CN2CCOCC2)N2CCOCC2)cc1 — higher, 2.49%
- CC(C)N1CCC(=NNc2ccc([N+](=O)[O-])cc2S(=O)(=O)N2CCOCC2)CC1 — higher, 17.1%
- CN(C)c1ccc(-n2cccc2/C=N/n2cnnc2)cc1 — higher, 0.00128%
- NS(=O)(=O)c1ccc(NC(=S)NC(=O)c2cccc(Br)c2)cc1 — higher, 0.49%
- Cc1ccccc1NC(=S)NNC(=O)c1cccc(Br)c1 — lower, -4.92%
- CCOC(=O)c1ccccc1NS(=O)(=O)c1c(C)nc2sccn2c1=O — higher, -2.29%
- CN(C)CCNc1ccc(-c2n[nH]c(=O)c3ccccc23)cc1[N+](=O)[O-] — lower, -10.2%
- Oc1cccc(/C=N/Nc2ccc(Cl)nn2)c1O — lower, -9.25%
- COc1cccc2c(N/N=C/c3ccco3)cc(C)nc12 — lower, -8.63%
- Cc1nc(Cl)cc(N/N=C/c2ccccc2)n1 — lower, -4.1%
- COc1ccc(/C=N/Nc2cc(N3CCOCC3)nc(C)n2)c(OC)c1 — higher, 14.3%
- COc1ccc(-c2nn(-c3ccccc3)cc2/C=N/Nc2ccccn2)cc1OC — higher, 16.9%
- Cc1ccc(S(=O)(=O)Nc2nc(C)cc(N/N=C/c3ccc(O)cc3)n2)cc1 — higher, -2.8%

With `CN(c1ccccc1)S(=O)(=O)c1cc(C(=O)Nc2nc3ccccc3[nH]2)ccc1Cl` the inhibition was 58.3% (active).
In the case of `CSc1c(SCc2ccccc2)cnn(Cc2ccccc2)c1=O`, the inhibition is reported as 66.2% (active).
For `O=C(N/N=C/c1ccc([N+](=O)[O-])o1)c1cn(-c2ccccc2)nc1-c1ccc(F)cc1`, the inhibition was 85.5% (active).
With `Cc1ccc(C)c(NC(=S)NNC(=S)Nc2ccc(C(C)C)cc2)c1` the inhibition was 51.2% (active).
For `Cc1ccc(-c2nn(-c3ccccc3)cc2/C=C2\SC(=S)N(CCCCCC(=O)O)C2=O)o1`, the inhibition was 103% (active).
For `Oc1c(Cl)cc(Cl)c(Cl)c1Cc1c(O)c(Cl)cc(Cl)c1Cl`, the inhibition was 109% (active).
With `Cn1nc(-c2ccccc2)c(CSc2cccc(Cl)c2)c1Cl` the inhibition was 61.6% (active).
In the case of `Cc1ccc2sc(NNC(=O)c3ccc4c(c3)OCCO4)nc2c1C`, the inhibition is reported as 52.7% (active).
For `Cc1cccc(C(=O)NC(=S)N(C)C2CCCCC2)c1`, the inhibition was 55.3% (active).
In the case of `N#CCSc1nc2ccc(N3CCOCC3)cc2c(=O)n1CCc1ccccc1`, the inhibition is reported as 71.7% (active).
In the case of `CCCc1ccc(OCC(=O)NNC(=S)NC(=O)c2ccco2)cc1`, the inhibition is reported as 113% (active).
With `CC(Oc1ccc2ccccc2c1)C(=O)NNC(=S)NC(=O)c1ccco1` (centres undefined) the inhibition was 128% (active).
With `CCS(=O)(=O)Nc1cccc(-c2cc(-c3ccccc3)c3cc(C)ccc3n2)c1` the inhibition was 97.3% (active).
For `CC1CCN(c2ccc(-c3ccc(NC(=O)c4ccco4)cc3)nn2)CC1`, the inhibition was 70% (active).
With `CCOC(=O)c1cnc(-n2nc(C)cc2C)nc1NNc1cc(C)nc(-c2ccccc2)n1` the inhibition was 101% (active).
With `O=C(NC(=S)Nc1cccc2c(O)cccc12)c1cccc(Br)c1` the inhibition was 63.3% (active).
With `COc1ccccc1/C=N\Nc1cc(C)nc(-n2nc(C)cc2C)n1` the inhibition was 101% (active).
With `Cc1cc(N/N=C\c2ccc(Br)cc2)nc(-n2nc(C)cc2C)n1` the inhibition was 102% (active).
In the case of `COc1cccc(/C=N/Nc2cc(C)nc(-c3ccccc3O)n2)c1O`, the inhibition is reported as 64.5% (active).
